Laboratory results reported in ChEMBL document CHEMBL4513216, “Probing the Open Global Health Chemical Diversity Library for Multistage-Active Starting Points for Next-Generation Antimalarials” (ACS Infect Dis, 2020).
The whole screen tested about 69,000 compounds, of which about 8,600 (12%) showed an effect of 50% or more. Shown is part of a subset that was picked to be rich in strong results.

test system: Plasmodium berghei; test: Screen against P. berghei liver stage (PbLuc), transformed with Luciferase, at 10uM; type: functional, HepG2; details: tested at 10 uM

| SMILES | INHIBITION [%] |
| --- | --- |
| C[S+]([O-])c1ccc(CNc2ccc(F)cc2OC(F)F)cc1 (configuration not stated) | 38.5 |
| CCCOCC1CCN(C(=O)c2cnc(-c3csc(C)n3)nc2O)C1 (configuration not stated) | -33.9 |
| CN(Cc1n[nH]c2c1CCCC2)c1nc(C2CC2)nc2c1CCNCC2 | 62.8 |
| CCS(=O)(=O)N1C[C@@H]2COC[C@@H](Cc3nc(C)no3)[C@@H]2C1 | 12.1 |
| CCn1ncc(CN2CCC(c3ncc(Cl)cc3S(C)(=O)=O)CC2)c1C | 20.57 |
| O=C(c1cncnc1)N1C[C@@H]2CC[C@H](Oc3cccc(F)c3)[C@@H]2C1 | 5.11 |
| CC(C)(C)c1cnc(CN2CCN(c3ncccn3)CC2)o1 | 24.3 |
| O=C1O[C@@H]2CN(c3cnccn3)C[C@@H]2N1CCCc1ccc(F)cc1 | 9.4 |
| N#Cc1ccc(CN2CCN(c3ccncc3Cl)CC2=O)cc1 | 24.5 |
| CCc1noc(CN2CCN(Cc3cccs3)CC2)n1 | 3.73 |
| CC1(C)CN(CC(O)C(C)(C)C)C(=O)CN(C(=O)c2ccccc2)C1 (configuration not stated) | 4.07 |
| CNc1cc(N2CCCC2CNCc2ccco2)ncn1 (configuration not stated) | 59.8 |
| Cc1cccc(=O)n1CCCNc1ncnc2c1CCNCC2 | -1.98 |
| Cc1ncccc1NC(=O)C1=NOC2(CCN(Cc3nccs3)C2)C1 (configuration not stated) | 9.1 |
| COCCn1cc2c(n1)C(CNC(=O)c1cc(C)[nH]c1C)OCC2 (configuration not stated) | 23.6 |
| Cc1ncncc1C(=O)N1CCC(O)(CN(C)Cc2ccc(F)cc2)C1 (configuration not stated) | 6.32 |
| Cc1oncc1C(=O)N1CC[C@H]2C[C@H](c3ccncn3)O[C@@H]2C1 | 11.3 |
| CS(=O)(=O)NC(=O)c1nnn(-c2ccccc2)c1C1CC1 | 8.64 |
| Cc1cc(CN(C)C(=O)NCC(C)N2CCc3ccccc32)no1 (configuration not stated) | 15.6 |
| CC(C)C1CN(C(=O)c2ccncc2)CCS1 (configuration not stated) | 19.6 |
| Cc1cccc(CN2CC[C@@H]3[C@@H]2CCN3C(=O)c2cnoc2C)n1 | -17 |
| O=c1[nH]c(N2CCN(C3CC3)CC2)nc2c1cnn2-c1ccccc1 | 24.7 |

| SMILES | INHIBITION [%] |
| --- | --- |
| COc1ccc(Cc2ncc3c(n2)CN(C(=O)C(C)(C)OC)C3)cc1 | 11.2 |
| CCS(=O)(=O)N1CCC[C@]2(C(=O)N(C)C)CN(c3ncccn3)C[C@@H]2C1 | -47.6 |
| c1ccc(-c2nnn3c2COC(CNCC2CC2)C3)cc1 (configuration not stated) | 42.7 |
| COCCNC(=O)CN1CCCC1c1c(C)nn(C)c1Cl (configuration not stated) | 36.1 |
| CCNC(=O)N1CCC(NC(=O)NCCc2ccc(C)cc2C)C1 (configuration not stated) | 51.7 |
| CS(=O)(=O)Cc1cc(Cl)c2c(c1)OCCCO2 | 50.1 |
| CC(C)CNC(=O)C1=NOC2(CCN(Cc3ccoc3)C2)C1 (configuration not stated) | -4.26 |
| CCc1nc(C2CCCN(C(=O)c3cccc(C(N)=O)c3)C2)no1 (configuration not stated) | 19.5 |
| CC(=O)N1CCC(c2nnc3ccc(C(=O)NCC(C)C)cn23)C1 (configuration not stated) | 51.2 |
| Cc1cnccc1NCCNC1CCN(CC(C)C)CC1 | -58.7 |
| Cc1ccsc1CN1C[C@@H]2COC[C@]2(CNC(=O)c2ccco2)C1 | 63.7 |
| O=C(NC1CCCC1)O[C@H]1COCCN(c2nc3ccccc3s2)C1 | 85.1 |
| CCCn1cnnc1CNC1CCCC1 | 9.91 |
| Cn1cc(CN2CCCC3(COCCN(c4cccnc4)C3)C2)cn1 (configuration not stated) | 32.2 |
| CC(C1CCN(Cc2cnn(C)c2C2CC2)CC1)N(C)C (configuration not stated) | 50.7 |
| O=C(c1n[nH]cc1Cl)N1CCCC(n2nnc3cc(F)ccc32)C1 (configuration not stated) | 38.8 |
| CN1CCc2cc(C(CNS(=O)(=O)c3cccs3)N3CCCC3)ccc21 (configuration not stated) | 20.5 |
| Cc1cccc2c1ccn2CC(=O)NC[C@@H]1CCCN2CCCC[C@H]12 | 51.9 |
| COc1ccc(-c2n[nH]cc2CN(C)Cc2nccn2C)c(F)c1 | 51.5 |
| O=C([C@H]1COC[C@H]2CN(C3CCCC3)C[C@H]21)N1CCCO1 | 71.4 |
| Cc1ccc(C2CCCN(C(=O)c3cnn(C)c3)C2)nc1 (configuration not stated) | 3.91 |
| CN(C)Cc1ccccc1CN(C)c1ncnc2[nH]ccc12 | 52.2 |

| SMILES | INHIBITION [%] |
| --- | --- |
| Cn1cc(-c2cnc3n2CCC32CCN(S(C)(=O)=O)CC2)cn1 | -26.1 |
| CO[C@@H]1CCN(c2nnc(C)s2)C[C@@H]1Cc1cccc(C)c1 | 2.41 |
| O=C(c1cnc(Nc2ccccc2)nc1)N1CCC2(CCNCC2)CC1 | 30.4 |
| c1ccc(CN2CCCC(c3nccnc3-n3ccnc3)C2)cc1 (configuration not stated) | 33.5 |
| Cc1ccc(C)c(CN(C)Cc2nnc3ccccn23)c1 | 9.45 |
| Cc1cc(CNCC2(O)CCOCC2)ccc1F | 76.8 |
| COc1ccc(NC(C)=O)c(N2CCN(C(C)=O)CC2)n1 | 80.1 |
| CC(=O)Nc1ccc(-c2ccccc2CCN)cc1 | -2.43 |
| Fc1cccc(-n2nc(C3CC3)nc2CCn2cnnn2)c1 | 24.8 |
| CCc1nnc(CN2CCC3(CC2)Nc2ccccc2NC3=O)o1 | 18.2 |
| CS(=O)(=O)NC[C@H]1Cn2c(-c3ccc(Cl)cc3)cnc2CO1 | 5.58 |
| CC(Sc1nnnn1C1CCOCC1)C(F)(F)F (configuration not stated) | 52.8 |
| O=C(c1ccccn1)N1C[C@H]2CCC[C@@]2(COCC2CCOCC2)C1 | 45.1 |
| Cc1noc(C)c1CN1CCCC(c2noc(C3CC3)n2)C1 (configuration not stated) | -12.2 |
| CN(C)CCN(Cc1ccc(F)cc1)C(=O)c1ccn(C)c(=O)c1 | 39.1 |
| CCN1CC2(CCCCN2C(=O)c2ccsc2)CC1=O (configuration not stated) | -8.51 |
| Cc1cnn(CCNCC(=O)Nc2ccc(Br)cn2)c1 | -37.7 |
| O=C(CC1CN(Cc2ccccc2)CCO1)NC1CCCC1 (configuration not stated) | -15.8 |
| CCOc1ccc(OCC(O)CN2CCN(S(C)(=O)=O)CC2)cc1 (configuration not stated) | -67.3 |
| Cc1nc(C)n(C2CCCN(C(=O)c3ccc4[nH]nnc4c3)C2)n1 (configuration not stated) | 21.9 |
| O=S(=O)(N[C@@H]1CCO[C@]2(CCN(CC3CCOCC3)C2)C1)C1CC1 | 1.48 |
| c1cnc(N2CCO[C@H]3CN(CC4CC4)C[C@H]32)nc1 | 35.2 |

| SMILES | INHIBITION [%] |
| --- | --- |
| Cc1cc(=O)n(CC(=O)NC(C)C)c(Nc2ccc(F)c(C)c2)n1 | 64.2 |
| O=C(Nc1nncs1)N1CCC(CCO)CC1 | 66.6 |
| CCc1nccn1CC(=O)Nc1cccc(C(=O)N(C)C)c1 | 0.0996 |
| Cn1ccnc1CN1CCC(F)(F)C2(CCN(c3cnccn3)C2)C1 (configuration not stated) | -38.9 |
| Cn1cc(C2COC3(CCN(C(=O)Cc4ccccc4)CC3)C2)cn1 (configuration not stated) | 48.4 |
| CC(C1CCN(C(=O)c2coc(CN3CCOCC3)c2)CC1)N(C)C (configuration not stated) | 35.8 |
| O=C(N1CCC(Oc2ccncc2)CC1)C1(c2ccc(F)cc2)CC1 | 34.1 |
| COCCN(Cc1ccccc1C)c1nc(C)nc2oc(C)nc12 | 74 |
| Cc1cccc2cc(CN3CCCN4CCC[C@H]4C3)c(=O)[nH]c12 | 34.9 |
| CN1CC2(CCN(C(=O)CCCOCc3ccccc3)C2)OC1=O (configuration not stated) | 12.4 |
| CS(=O)(=O)N1CCOCC12CCN(c1nncs1)CC2 | 26.5 |
| CCc1nc2n(n1)CC(NCc1cnn(-c3ccccc3)n1)CC2 (configuration not stated) | 10.9165 |
| CCCNCc1cn(Cc2ccccc2)nc1-c1cccnc1 | 16.5 |
| Cn1cc(CN2CCC3(CCCN3Cc3cccnc3)CC2)cn1 | 29 |
| O=C(O)C1(Cc2cccc(Cl)c2)CCCN(c2ncnc3[nH]ccc23)C1 (configuration not stated) | -37.9 |
| COC(=O)CNC(=O)Cn1ccc2cccc(OC)c21 | 48.9 |
| Cc1ccc(C(=O)N2CCCC(NC(=O)C(C)C)C2)c(O)c1 (configuration not stated) | 54.4 |
| COc1ccc(Cl)cc1C(=O)N1C[C@H](C(C)C)[C@@H](N)C1 | -0.55 |
| CNC(=O)c1ccc(OC)c(NCc2noc(-c3ccsc3)n2)c1 | -48.5 |
| O=C(Cn1ccc2ccccc21)NCc1cc(N2CCOCC2)ncn1 | 12.8 |
| Cn1ccc(C(=O)Nc2nccn2Cc2ccccc2Cl)cc1=O | 9.91 |
| CN(CCc1ccccc1)c1cnn(CC(=O)N2CCOCC2)c(=O)c1 | 20.2 |

| SMILES | INHIBITION [%] |
| --- | --- |
| Cc1ccc(O)c(C(=O)N2CCCC(NC(=O)C(C)C)C2)c1 (configuration not stated) | 5.9 |
| COc1ccc(CNC(Cc2ccsc2)c2ncccc2C)cc1OC (configuration not stated) | 55.05 |
| CN1CCN(CCNC(=O)c2sccc2C2CC2)CC1 | 31.6 |
| O=C(NC1CCc2ccccc2C1)C1CCN(Cc2ccco2)CC1 (configuration not stated) | 31 |
| CC(C)c1cc(C(=O)N2CCc3nc(C4CCCN4)ncc3C2)cs1 (configuration not stated) | 28 |
| O=C(COCC(F)(F)C(F)F)N1CCC2(CCCN(CCO)C2=O)C1 (configuration not stated) | -8.97 |
| CSc1ccc(-c2nc(CN3CCC(CN)C3)c(C)o2)cc1 (configuration not stated) | -70.3 |
| CN(C)C(=O)c1cc2c(s1)CCN(C(=O)CCCN1CCCCC1)C2 | 71.5 |
| O=C(c1ccccc1F)N1C[C@@H]2COC[C@]2(COCc2cccnc2)C1 | 10 |
| CCc1nc(C2CCCN2CC(=O)NCCc2ccsc2)no1 (configuration not stated) | 25.6 |
| CC(C)NC(=O)NCc1ccc(C(=O)NC(C)Cn2cccn2)cc1 (configuration not stated) | 3.73 |
| CCNC(=O)CNC(=O)Nc1c(F)cc(F)cc1-c1ccccc1 | 7.77 |
| COCCC(=O)NC(C)(C(N)=O)c1cccc(Cl)c1 (configuration not stated) | 26.4 |
| CNC(=O)c1cc(C2CCCN2)n[nH]1 (configuration not stated) | 31.3 |
| O=C(COc1ccccc1Cl)N1CCCC(n2ccnc2)C1 (configuration not stated) | 19.5 |
| N#Cc1ccc(CNC(=O)NC2CCN(CC(F)(F)F)C2)cc1 (configuration not stated) | 52 |
| Cc1c(Br)c(C(F)(F)F)nn1C(C)C(=O)O (configuration not stated) | 8.49 |
| CCCNC(=O)C1CCN(CC(O)c2ccc(C(F)(F)F)cc2)CC1 (configuration not stated) | 51.6 |
| COc1ccccc1C(=O)NCCCN1CCCC1C(=O)N(C)C (configuration not stated) | -1.85 |
